Assay outcomes from PubChem.
Most compounds without a hit are left out; they make up all but 8.7% or so of the library.
HP1b binding inh = blocks HP1-beta chromodomain binding to methylated histone tails; P83916; AlphaScreen HP1-beta / biotin-H3K9me3 peptide binding; Potency, µM (titrated, usually from 114 µM), for the others: top-dose activity change, negative = inhibition, usual class: inhibitors; 390,000 tested, 0.56% active; further: nearly all actives have a fitted effect of over 70% in size
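HP1-beta protein (50 nM final) preincubated 30 min at room temperature with biotinylated H3(1-18)K9me3 peptide (50 nM) in PBS pH 7.4, 0.01% Tween-20, then compound added for 30 min. AlphaScreen streptavidin donor/nickel chelate acceptor beads (10 ug/mL final), 30 min dark, luminescence read.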
G9a inh = G9a (human) methyltransferase inhibition. 350,000 tested, 8.8% active. Q96KQ7. G9a H3K9 monomethylation, AlphaScreen, 2 h. Potency, µM (top dose mostly 102 µM), without a hit: top-dose activity, negative = inhibition, actives largely listed as inhibitors. AID 504332; further: on the % scale 0 is the no-effect control and ±100 the full control effect; nearly all actives have a fitted effect of over 75% in size
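Using a bead-based AlphaScreen, monomethylated H3K9 product from 2 h room-temperature reactions (G9a 20 nM, peptide 500 nM, SAM 20 uM) was detected with 0.5 ug/mL rabbit anti-H3K9me1 antibody.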
BAZ2B inh = BAZ2B (human) inhibition; Q9UIF8; AlphaScreen BAZ2B-H3K14Ac peptide displacement; Potency, µM (titrated, usually from 114 µM), inactives show top-dose activity change, negative = inhibition, hits mostly inhibitors; 360,000 tested, 4.4% active; further: on the % scale 0 is the no-effect control and ±100 the full control effect; nearly all actives have a fitted effect of over 60% in size
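Inhibition is scored as reduced AlphaScreen emission. The BAZ2B/b-H3(5-23)K14Ac complex (50 nM each) in PBS pH 7.4, 0.01% Tween-20 meets compound (up to 110 uM) for 30 min at RT before bead addition.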
JMJD2A Tudor inh = blocks the human JMJD2A Tudor domain; 390,000 tested, 4.4% active; AlphaScreen JMJD2A-Tudor / H3K4me3 peptide binding; AID 504339; Potency, µM (titrated, usually from 114 µM), for inactives: at the highest dose activity change, negative = inhibition, most hits filed as inhibitors; O75164; further: on the % scale 0 is the no-effect control and ±100 the full control effect; nearly all actives have a fitted effect of over 50% in size
Sfp inh = blocks B. subtilis Sfp PPTase activity. Biochemical Sfp PPTase activity, qHTS. Q9F4F7. Potency, µM, without a hit: largest response in the series, negative = inhibition, hits mostly inhibitors. AID 1490. 310,000 tested, 3.5% active;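 further: the enzyme is Sfp with the accession as filed and its product quenches rhodamine fluorescence; 0% = enzyme reaction without inhibitor and -100% = no enzyme wells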
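Sfp 15 nM + cpd, 15 min RT; start w/ rhodamine-CoA 5 uM, BHQ-2-YbbR 12.5 uM (final); 50 mM Hepes pH 7.6, 10 mM MgCl2, 0.01% NP-40, 0.01% BSA; read 525/598 nm at 0 and 30 min.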
12-LOX inh = ALOX12 (human) lipoxygenase inhibition; purified 12hLO, xylenol orange hydroperoxide absorbance; Potency, µM (highest dose often 108 µM), for inactives: at the top dose activity change, negative = inhibition, usual class: inhibitors; 580,000 tested, 1.1% active; AID 1671190; further: on the % scale 0 is the no-effect control and ±100 the full control effect
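Purified human 12hLO at 150 nM in 25 mM Hepes, 0.01% Triton X-100, pH 7.0, preincubated 15 min at room temperature with compound. Reaction started with 40 uM arachidonic acid, 30 min at room temperature. Hydroperoxide measured by Fe-xylenol orange, 573/405 nm absorbance ratio.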
An asterisk follows results filed as active; ? = inconclusive; . = not tested or not shown; [ ] = another dose, or the depositor's remark. The call rests on the fitted dose curve; in most records, active means well fitted curve in the direction sought with a large enough effect; inconclusive means small, poorly fitted or top-dose-only effect, or another doubt; inactive means no such curve, though single readings can be large; an effect the other way counts as inactive or inconclusive. Potency means the concentration at half of the fitted maximal effect.

SMILES	HP1b binding inh	G9a inh	BAZ2B inh	JMJD2A Tudor inh	Sfp inh	12-LOX inh
CCN(CC)C(=O)CN(C)S(=O)(=O)c1cccc2cc(C)cnc12	.	.	.	.	.	0.5%
COc1cc(Cl)c(C)cc1NC(=O)COC(=O)CCc1nc2ccccc2c(=O)[nH]1	22.1%	12.6µM*	8.5%	-11.6%	.	?
COc1ccc(OC)c(C(=O)CSc2nnc(-c3cccnc3)n2C)c1	23.6%	17.8µM*	-19.3%	-10.1%	9.8%	?
CCc1cccc(CC)c1NC(=O)COC(=O)c1cc(=O)c2ccccc2o1	.	.	.	.	.	-0.7%
COc1ccccc1-c1cc2c(Nc3ccc4c(c3)OCCO4)nccc2n1C	.	.	.	.	.	-18.4%
COc1ccc(-c2csc(NC(=S)NC(=O)c3cccs3)n2)cc1Br	10.1%	4.4%	-13.0%	-5.2%	-6.0%	0.0%
COc1ccc(C(=O)Nc2ccccc2C(=O)Nc2ccncc2)cc1	23.6%	44.7µM*	?	-14.4%	5.8%	32.3%
CCOC(=O)c1c(NC(=O)c2noc(C)c2[N+](=O)[O-])sc(C(C)=O)c1C	-20.6%	39.8µM*	-3.8%	-28.5%	-20.8%	-27.8%
Cc1ccc2c(=O)cc(C(=O)NCC(c3ccco3)N3CCOCC3)oc2c1C (centres undefined)	.	.	.	.	.	-18.9%
CCOC(=O)N1CCC(NC(=O)c2ccc3c(c2)N(Cc2ccc(C)cc2)CCS3)CC1	22.2%	-4.3%[59 µM]	13.6%	-21.1%	9.4%	6.0%
Cc1nn(CC(=O)O)c2nc(-c3cnn(C)c3C)cc(C(F)F)c12	.	.	.	.	.	12.4%
COCCN(CCOC)CC[C@@H]1CC[C@H](O)[C@@H](C(=O)NCc2ccc(OC)cc2)O1	.	.	.	.	.	16.9%[176 µM]
CN(/N=C/c1ccccc1O)C(=S)c1ccccc1	-5.0%	.	?	?	?	?
CN1C(=O)N(CC(=O)N2CCN(c3ccccc3F)CC2)C(=O)C12CCCCC2	30.8%	-12.6%[12.7 µM]	5.5%	-21.2%	.	-12.9%
CN(C)C(=S)c1ccccc1	?	10µM*	-10.9%	?	20µM*	?
CN(C)c1ncccc1CNC(=O)c1nccnc1N	.	.	.	.	.	40.2%
COc1ccc(Cc2nnc(NC(=O)c3c(-c4ccccc4)noc3C)s2)cc1	29.7%	?	?	-26.3%	11.5%	32.2%
CC(=O)c1cccc(NC(=O)Nc2cc3sccc3n2C)c1	.	?	?	.	39.8µM*	.
CCCS(=O)(=O)N1CCN(Cc2c[nH]c3ccccc23)CC1	?	25.1µM*	50.1µM*	22.4µM*	-13.3%	?
O=C(C[n+]1cccc(C(=O)N/N=C/c2ccc(Br)cc2)c1)c1ccccc1	26.7%	1.41µM*	-9.0%	?	.	10.4%
N#Cc1ccc(C(=O)N2C[C@@H](Oc3ccccc3)C[C@H]2C(=O)NC2CC2)cc1	.	.	.	.	.	44.0%
O=C(NCCCn1ccnc1)/C(=C/c1ccco1)NC(=O)c1cccs1	30.1%	?	79.4µM*	-8.3%[11.4 µM]	3.5%	7.0%
Cc1cc(C(c2cc(C)c(N)c(C)c2)c2ccco2)cc(C)c1N	79.4µM*	.	.	79.4µM*	.	27.8%
CCc1ccc2oc(C(=O)Nc3ccc(C)cc3)cc(=O)c2c1	.	.	.	.	.	4.2%
O=C(NCCN1CCOCC1)c1cc(-c2ccc(-c3ccccc3)cc2)nc2ccccc12	.	.	.	.	.	-69.7%
SMILES	HP1b binding inh	G9a inh	BAZ2B inh	JMJD2A Tudor inh	Sfp inh	12-LOX inh
CC1(C)Cc2c(sc3c2c(=O)n(CCCO)c(=O)n3CC(=O)c2ccccc2)CO1	.	.	.	.	.	3.5%
CCc1cnc(N)nc1N(C)CCC(O)c1ccccc1 (centres undefined)	.	.	.	.	.	9.3%
Cc1ccn2c(C(=O)N3CC[C@@](C)(O)[C@@H](O)C3)nnc2n1	.	.	.	.	.	57.2%
CCCOC(=O)c1c(NC(=O)C2CCCO2)sc(C(=O)OC)c1C (centres undefined)	?	3.55µM*	-5.9%	?	6.31µM*	?
COc1ccc(C(=O)N2CCC(c3n[nH]c(=O)n3Cc3ccc(F)cc3)CC2)c(OC)n1	.	.	.	.	.	11.8%
c1ccc(SCCCCNC2CCCC2)cc1	-18.0%[57 µM]	8.91µM*	56.2µM*	3.16µM*	-13.3%	-27.7%
CC1=CC(C)(C)n2c(O)c(N=N)c3c(C)c(C)cc1c32	?	-9.6%[12.7 µM]	35.5µM*	?	-2.9%	5.8%
CCOC(=O)c1scc(-c2ccccc2)c1S(=O)(=O)Nc1ccc(N(C)C)cc1	?	4.47µM*	20µM*	14.1µM*	.	?
COc1cccc(NC(=O)CSc2nnc(-c3ccco3)c(-c3ccco3)n2)c1	?	2.82µM*	50.1µM*	44.7µM*	10µM*	-5.1%
CCCCc1cc(=O)oc2c(CN3CCCC3)c(O)ccc12	42.9%	?	-6.3%	-0.8%	-13.2%	-25.1%
CCN(CCO)c1ccc(-n2c(N)c(C(=O)OC)c3nc4ccccc4nc32)cc1	-5.9%	35.5µM*	?	79.4µM*	-24.0%	?
Cc1ccc(S(=O)(=O)Cn2nnnc2CN2CCN(C(=O)c3ccco3)CC2)cc1	33.8%	-27.4%[59 µM]	-3.3%	-3.1%	15.2%	0.0%
CCOc1ccccc1NC(=O)N1CCC(N2CC3CC(C2)[C@H]2CCCC(=O)N2C3)CC1 (some centres undefined)	.	.	.	.	.	19.9%
CC(=O)C(Cl)C(=O)Nc1ccccc1 (centres undefined)	61.6%	44.7µM*	-3.1%	-3.4%	?	-16.4%
COc1ccccc1C(C)Nc1ccc(S(=O)(=O)N2CCN(C)CC2)cc1[N+](=O)[O-] (centres undefined)	?	?	39.8µM*	35.5µM*	.	-22.9%
Cn1c(=O)c2[nH]c(CN3CCN(c4ccccc4F)CC3)nc2n(C)c1=O	.	.	.	.	.	-0.1%
CN1CCN(c2nc3c(c(=O)n(C)c(=O)n3C)n2Cc2cccc(Br)c2)CC1	26.0%	.	3.2%	-10.3%	13.6%	10.8%
CC(=O)C(Cc1ccc(Br)cc1)C(=O)c1ccccc1 (centres undefined)	.	.	.	.	.	-24.0%
O=C(O)c1cccc(NC(CNS(=O)(=O)c2ccc(Cl)cc2)c2ccccc2)c1 (centres undefined)	6.3%	?	79.4µM*	-22.8%	6.0%	?
O=C1CC(=O)N(CCNc2ncc(C(F)(F)F)cc2Cl)C(=O)N1	0.6%	6.6%[59 µM]	-36.3%	-26.1%	4.0%	?
CCOC(=O)c1cnc2ccc(C(=O)OC)cc2c1Nc1cccc(C(=O)O)c1	41.6%	3.7%	-12.3%	10.7%	13.4%	-14.2%
CCn1c(CSc2nnc(-c3cccnc3)n2-c2ccccc2C)nc2cc(C(=O)O)ccc21	.	12.6µM*	?	.	?	.
Cn1cc[nH]c1=S	16.0%	44.7µM*	-22.7%	?	?	-14.3%
